In PubChem BioAssay (NCI) one finds growth inhibition data, which are given here for nine compounds.

The panel holds about 79,000 compounds, 15% with a hit somewhere; the sample as a whole holds those more often. Unmarked numbers belong to inactive results. Active and inactive are the calls of the source. No stated cut-off is given here; in the data, active means growth inhibition above about 70%; inactive means the rest.

Test [1] in a line: NCI Yeast Anticancer Drug Screen. Data for the rad50 strain (AID 155).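 Further: 0% = growth of vehicle-only cultures of the same strain.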 Conditions: S. cerevisiae rad50 strain growth inhibition, hits give high values. In short, it runs like this:
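A DNA repair-deficient yeast mutant serves as the test organism; compound-induced growth inhibition is calculated against vehicle-treated cells.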

Test [2] in a line: NCI Yeast Anticancer Drug Screen. Data for the mec2-1 strain (AID 157). The conditions noted are these: S. cerevisiae mec2-1 strain, hits give high values. The essentials:
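Cells of the genetically defined mec2-1 yeast strain are incubated with test compound. Inhibition of growth is calculated against vehicle-treated controls.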

Test [3] is described as follows: NCI Yeast Anticancer Drug Screen. Data for the sgs1 mgt1 strain (AID 161).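 Further: 0% = growth of cultures given vehicle only.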 The conditions noted are these: S. cerevisiae sgs1 mgt1 strain, hits give high values. The essentials:
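Inhibition of yeast growth, normalised to vehicle-treated controls, is reported for a strain bearing genetic alterations in DNA damage repair.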

Test [4] can be described thus: NCI Yeast Anticancer Drug Screen. Data for the cln2 rad14 strain (AID 165).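 Further: 0% = growth equal to vehicle treated cultures.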 The conditions noted are these: S. cerevisiae cln2 rad14 strain, hits give high values. The essentials: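 The screen exposed genetically defined yeast (cln2 rad14) to test compounds and scored growth inhibition relative to vehicle-treated controls.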
Test [5] is described as follows: NCI Yeast Anticancer Drug Screen. Data for the bub3 strain (AID 167). Conditions: S. cerevisiae bub3 mutant strain, hits give high values. In short, it runs like this: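 Inhibition values come from growth of compound-treated mutant yeast normalised to vehicle-treated controls.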
The nature of test [6]: NCI Yeast Anticancer Drug Screen. Data for the mlh1 rad18 strain (AID 175). Conditions: S. cerevisiae mlh1 rad18 strain growth inhibition, hits give high values. In short, it runs like this: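 Compound-treated yeast growth, normalised to vehicle controls. Strain bears defined DNA repair mutations.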
[7] abbreviates: at 5.0 µM (retest, dose inferred, filed as 0.5).
The mark [8] stands for this setting: at 50.0 µM (retest, dose inferred, filed as 5.0).

Consider `CCCC/C(=C\c1cc(Cl)c(O)c(Cl)c1)C(=O)O`, for which the growth inhibition was 4% in test [1] (setting [7]); 79% (active) in test [1] (setting [8]); 59.5% in test [1] (at 50.0 µM); 2% in test [2] (setting [7]); 79% (active) in test [2] (setting [8]); 70.8% (active) in test [2] (at 50.0 µM). The growth inhibition is 2% in test [3] (setting [7]); 82% (active) in test [3] (setting [8]); 71.8% (active) in test [3] (at 50.0 µM); -5% in test [4] (setting [7]); 76% (active) in test [4] (setting [8]); 72.4% (active) in test [4] (at 50.0 µM). The growth inhibition in test [5] (setting [7]) is 1%; in test [5] (setting [8]) it was 79% (active); in test [5] (at 50.0 µM), 56%; in test [6] (setting [7]) it was -16%; in test [6] (setting [8]) it was 85% (active); in test [6] (at 50.0 µM) it was 87.5% (active).
On to `CC1OC(OP(=O)(OCc2ccccc2)OCc2ccccc2)C(OC(=O)c2ccccc2)C(OC(=O)c2ccccc2)C1I` (configuration not stated), for which the growth inhibition was 50% in test [1] (setting [7]); 93% (active) in test [1] (setting [8]); 86.1% (active) in test [1] (at 50.0 µM); 33% in test [2] (setting [7]); 95% (active) in test [2] (setting [8]); 90.6% (active) in test [2] (at 50.0 µM). For the same compound, the growth inhibition in test [3] (setting [7]) was 37%; in test [3] (setting [8]), 96% (active); in test [3] (at 50.0 µM), 90.1% (active); in test [4] (setting [7]), 29%; in test [4] (setting [8]), 95% (active); in test [4] (at 50.0 µM), 88.5% (active). The growth inhibition in test [5] (setting [7]) was 30%; in test [5] (setting [8]), 77% (active); in test [5] (at 50.0 µM), 88.9% (active); in test [6] (setting [7]), 55%; in test [6] (setting [8]), 93% (active); in test [6] (at 50.0 µM), 85% (active).
Take `Nc1cc2c(cc1/C=C(\C(=O)O)c1ccccc1)OCO2`: the growth inhibition is -1% in test [1] (setting [7]); -4% in test [1] (setting [8]); 52.2% in test [1] (at 50.0 µM); -11% in test [2] (setting [7]); -8% in test [2] (setting [8]); -8.75% in test [2] (at 50.0 µM). Moreover, the growth inhibition in test [3] (setting [7]) was -5%; in test [3] (setting [8]), -8%; in test [3] (at 50.0 µM), 56%; in test [4] (setting [7]), -4%; in test [4] (setting [8]) it was 9%; in test [4] (at 50.0 µM), -24.6%. Besides, the growth inhibition in test [5] (setting [7]) is -6%; in test [5] (setting [8]), 2%; in test [5] (at 50.0 µM), -5.95%; in test [6] (setting [7]), -3%; in test [6] (setting [8]) it was -2%; in test [6] (at 50.0 µM), 15.2%.
Consider `CSc1nc(N)c2cnn(C3OC(CO)C(O)C3O)c2n1` (configuration not stated), for which the growth inhibition is -9% in test [1] (setting [7]); 8% in test [1] (setting [8]); 9.55% in test [1] (at 50.0 µM); -12% in test [2] (setting [7]); -11% in test [2] (setting [8]); 2.8% in test [2] (at 50.0 µM). The growth inhibition was -25% in test [3] (setting [7]); -6% in test [3] (setting [8]); 15.2% in test [3] (at 50.0 µM); 7% in test [4] (setting [7]); 28% in test [4] (setting [8]); 6.8% in test [4] (at 50.0 µM). Also, the growth inhibition in test [5] (setting [7]) was 3%; in test [5] (setting [8]), 80% (active); in test [5] (at 50.0 µM), 12%; in test [6] (setting [7]), -20%; in test [6] (setting [8]) it was -12%; in test [6] (at 50.0 µM), 22%.
In the case of `Cc1c(O)/c(=C\O)c2nc3c(=O)ccc(C(=O)NCCN(C)C)c3[nH]c2c1=O`, the growth inhibition in test [1] (setting [7]) was 29%; in test [1] (setting [8]) it was 97% (active); in test [1] (at 50.0 µM), 57.5%; in test [2] (setting [7]), 14%; in test [2] (setting [8]), 70% (active); in test [2] (at 50.0 µM) it was 98.2% (active). In addition, the growth inhibition was 33% in test [3] (setting [7]); 97% (active) in test [3] (setting [8]); 56% in test [3] (at 50.0 µM); -10% in test [4] (setting [7]); 94% (active) in test [4] (setting [8]); 98.2% (active) in test [4] (at 50.0 µM). Moreover, the growth inhibition was 19% in test [5] (setting [7]); 96% (active) in test [5] (setting [8]); 98.3% (active) in test [5] (at 50.0 µM); 34% in test [6] (setting [7]); 96% (active) in test [6] (setting [8]); 45.1% in test [6] (at 50.0 µM).
Take `CC(C)c1ncc(-c2ccccc2)cc1-c1ccccc1`: the growth inhibition was -2% in test [1] (setting [7]); 93% (active) in test [1] (setting [8]); 95.7% (active) in test [1] (at 50.0 µM); -3% in test [2] (setting [7]); 96% (active) in test [2] (setting [8]); 97.5% (active) in test [2] (at 50.0 µM). The growth inhibition is -1% in test [3] (setting [7]); 94% (active) in test [3] (setting [8]); 97.7% (active) in test [3] (at 50.0 µM); 2% in test [4] (setting [7]); 86% (active) in test [4] (setting [8]); 78.8% (active) in test [4] (at 50.0 µM). Further, the growth inhibition in test [5] (setting [7]) is 6%; in test [5] (setting [8]) it was 95% (active); in test [5] (at 50.0 µM), 98.5% (active); in test [6] (setting [7]) it was -7%; in test [6] (setting [8]), 95% (active); in test [6] (at 50.0 µM), 96% (active).
With `CCCCOC(c1ccccc1)N1CCCCC1` (configuration not stated), the growth inhibition in test [1] (setting [7]) is 0%; in test [1] (setting [8]), 6%; in test [1] (at 50.0 µM) it was 28.8%; in test [2] (setting [7]) it was 0%; in test [2] (setting [8]) it was 11%; in test [2] (at 50.0 µM) it was -10.7%. Also, the growth inhibition in test [3] (setting [7]) was -3%; in test [3] (setting [8]), 6%; in test [3] (at 50.0 µM), 35.8%; in test [4] (setting [7]), -3%; in test [4] (setting [8]) it was -12%; in test [4] (at 50.0 µM) it was -13.6%. Further, the growth inhibition in test [5] (setting [7]) is -4%; in test [5] (setting [8]), -4%; in test [5] (at 50.0 µM), 4.15%; in test [6] (setting [7]) it was -4%; in test [6] (setting [8]), -3%; in test [6] (at 50.0 µM) it was 7.35%.
Consider `COC(=O)c1nc(=S)[nH]c(C(=O)OC)c1C(=O)c1ccc(O)c(OC)c1`, for which the growth inhibition in test [1] (setting [7]) is -6%; in test [1] (setting [8]) it was 95% (active); in test [1] (at 50.0 µM), 98.5% (active); in test [2] (setting [7]) it was -7%; in test [2] (setting [8]), 97% (active); in test [2] (at 50.0 µM), 78.3% (active). For the same compound, the growth inhibition in test [3] (setting [7]) was -16%; in test [3] (setting [8]), 96% (active); in test [3] (at 50.0 µM), 98.4% (active); in test [4] (setting [7]) it was -4%; in test [4] (setting [8]), 90% (active); in test [4] (at 50.0 µM) it was 47%. Also, the growth inhibition was 1% in test [5] (setting [7]); 96% (active) in test [5] (setting [8]); 84.3% (active) in test [5] (at 50.0 µM); 7% in test [6] (setting [7]); 97% (active) in test [6] (setting [8]); 96.3% (active) in test [6] (at 50.0 µM).
For the compound `COc1ccc(/C=N/NS(=O)(=O)c2ccc(C)cc2)cc1`, the growth inhibition in test [1] (setting [7]) was 13%; in test [1] (setting [8]), 83% (active); in test [1] (at 50.0 µM) it was 94.2% (active); in test [2] (setting [7]), -5%; in test [2] (setting [8]) it was 97% (active); in test [2] (at 50.0 µM), 67.9%. Moreover, the growth inhibition is 6% in test [3] (setting [7]); 98% (active) in test [3] (setting [8]); 91.7% (active) in test [3] (at 50.0 µM); 18% in test [4] (setting [7]); 96% (active) in test [4] (setting [8]); 45.4% in test [4] (at 50.0 µM). For the same compound, the growth inhibition in test [5] (setting [7]) is 23%; in test [5] (setting [8]), 94% (active); in test [5] (at 50.0 µM), 46.3%; in test [6] (setting [7]), 46%; in test [6] (setting [8]), 98% (active); in test [6] (at 50.0 µM), 97.3% (active).
